Source: PubChem BioAssay (National Center for Advancing Translational Sciences (NCATS))
Six1-Eya2 inh: qHTS Assay for Inhibitors of the Six1/Eya2 Interaction. 360,000 compounds, 0.56% hits. activity change, % (no concentration beside the values). AlphaScreen GST-Six1/His-Eya2 binding, biochemical; stronger effect = lower value. Homeobox protein SIX1 (Homo sapiens) + Protein phosphatase EYA2 (Homo sapiens), …; in the data active = activity change below about -65%; inconclusive = mostly about -30% to -63%; also: % is scaled to controls: 0 for no effect and ±100 for the full control effect
Target sequence (O00167 whole entry, looked up): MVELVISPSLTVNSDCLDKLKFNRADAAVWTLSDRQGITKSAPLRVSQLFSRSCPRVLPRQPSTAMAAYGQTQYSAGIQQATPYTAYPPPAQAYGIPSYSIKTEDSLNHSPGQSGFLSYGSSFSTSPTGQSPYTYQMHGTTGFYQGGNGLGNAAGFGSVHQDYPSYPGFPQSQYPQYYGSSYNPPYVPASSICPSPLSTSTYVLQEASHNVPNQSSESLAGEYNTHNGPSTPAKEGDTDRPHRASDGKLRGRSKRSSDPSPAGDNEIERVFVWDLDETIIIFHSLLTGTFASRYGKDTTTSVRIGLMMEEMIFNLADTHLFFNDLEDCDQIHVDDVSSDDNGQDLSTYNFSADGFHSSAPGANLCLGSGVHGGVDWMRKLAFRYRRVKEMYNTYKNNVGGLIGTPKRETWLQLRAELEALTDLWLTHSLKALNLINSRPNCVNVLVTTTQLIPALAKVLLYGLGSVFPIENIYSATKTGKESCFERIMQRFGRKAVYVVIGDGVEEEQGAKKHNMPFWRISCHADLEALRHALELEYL
Target sequence (Q15475 whole entry, looked up): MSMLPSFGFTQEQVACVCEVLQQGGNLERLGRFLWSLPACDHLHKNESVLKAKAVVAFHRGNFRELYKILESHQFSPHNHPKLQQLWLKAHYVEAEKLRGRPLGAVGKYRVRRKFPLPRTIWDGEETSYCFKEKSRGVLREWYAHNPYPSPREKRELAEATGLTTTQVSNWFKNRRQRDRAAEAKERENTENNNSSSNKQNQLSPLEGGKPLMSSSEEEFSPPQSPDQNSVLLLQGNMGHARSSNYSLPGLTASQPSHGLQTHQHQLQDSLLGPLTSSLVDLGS
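Homogeneous AlphaScreen proximity assay pairing GST-Six1 with His-tagged Eya2 (added as 5X mix: 250 nM and 500 nM) in 50 mM Tris pH 8.0, 300 mM NaCl, 1 mM TCEP. Glutathione donor and nickel acceptor beads; 1 h, 37 °C, dark.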
HepG2 viability: qHTS for Inhibitors of TGF-b: Cytotox Counterscreen; HepG2 CAGA-GFP viability, ATP luminescence, 18 h; Potency, µM (doses to about 46.1 µM), for inactives: at the highest dose activity change, negative = cytotoxicity, actives largely listed as cytotoxic; 410,000 compounds, 0.76% hits; also: potency is read from the fitted curve at half-maximal effect
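CellTiter-Glo luminescence gave cytotoxicity after 18 hours at 37 degrees C. The cells were HepG2 CAGA-GFP in 1% FBS DMEM, stimulated with 500 pg/mL TGF-beta after compound addition. %Activity was normalised to no-cell wells (complete cell-killing) and DMSO (no toxicity), and curves were fitted and classified.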
CtBP-E1A inh: qHTS Assay for Inhibitors of the CtBP/E1A Interaction | AlphaScreen GST-E1A/His-CtBP binding, 1536-well; stronger effect = lower value | activity change, % (concentration not given with the values) | 340,000 compounds, 0.49% hits; in the data active = activity change below about -65%; inconclusive = mostly about -30% to -63%; also: % is scaled to controls: 0 for no effect and ±100 for the full control effect
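Protein mix (5X: 125 nM each GST-E1A, His-CtBP) was incubated with pinned compound 2 h at 37 deg C in dark, in 50 mM Tris pH 8.0 buffer with 300 mM NaCl. Glutathione donor and nickel acceptor beads followed; AlphaScreen signal read after 1 h.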
S2 tox: Viability Counterscreen for Primary qHTS for Inhibitors of ATXN expression; S2 cells (HEK-293 line with an ATXN2-luciferase reporter) viability, CellTiter-Fluor protease fluorescence, 24 h; Potency, µM (doses to about 56.7 µM), actives largely listed as cytotoxic; 400,000 compounds, 0.49% hits; AID 651635, 2014; also: potency is read from the fitted curve at half-maximal effect; nearly all actives have a fitted effect of over 40% in size
TGFb SMAD3 inh: qHTS for Inhibitors of TGF-b; Potency, µM (series often up to 46.1 µM), for the others: at the top dose activity, negative = inhibition, hits mostly inhibitors; 410,000 compounds, 1.2% hits; HepG2 CAGA-GFP TGF-b/SMAD3 reporter, GFP fluorescence, 18 h; TGF-beta stimulated, 500 pg/mL final; AID 588855, 2011; also: potency is read from the fitted curve at half-maximal effect; % is scaled to controls: 0 for no effect and ±100 for the full control effect; nearly all actives have a fitted effect of over 65% in size
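HEPG2 CAGA-GFP reporter cells (1000/well, DMEM with 1% FBS) received compounds, then recombinant TGF-beta at 500 pg/mL final for 18 hours at 37 degrees C. Per-cell GFP summed per well was normalised to unstimulated and stimulated DMSO controls before curve fitting.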
ATXN2 expr inh: Primary qHTS for Inhibitors of ATXN expression; HEK-293 ATXN2-luciferase reporter, luminescence, 24 h; Potency, µM (series often up to 57 µM), inactives show top-dose activity change, negative = inhibition, most hits filed as inhibitors; 360,000 compounds, 0.72% hits; AID 1745845, 2022; also: potency is read from the fitted curve at half-maximal effect; % is scaled to controls: 0 for no effect and ±100 for the full control effect; nearly all actives have a fitted effect of over 55% in size
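qHTS (up to 57 uM final) was run with 24 h compound exposure of reporter cells at 37 °C. Each well was multiplexed: SteadyGlo luminescence measured ATXN2-luciferase expression after a fluorogenic Gly-Phe-AFC viability readout (25 uM final).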
* = called active by the depositor; i = inactive; ? = inconclusive; . = no result given; [ ] = remark or other dose. The list is not random: actives were taken first. Their share in the collection is about 2.8%. Unless noted, calls follow the shape of the dose curve; as a rule, active = well fitted curve in the direction sought with a large enough effect; inconclusive = small, poorly fitted or top-dose-only effect, or another doubt; inactive = no such curve, though single readings can be large; an effect the other way counts as inactive or inconclusive.

SMILES	Six1-Eya2 inh	HepG2 viability	CtBP-E1A inh	S2 tox	TGFb SMAD3 inh	ATXN2 expr inh
O=C(/C=C/c1ccccc1)Oc1ccc(C(=S)N2CCOCC2)cc1	?	0%	.	i	4%	-6%
COc1ccc(C(=O)N2CCC(c3nc(-c4ccc(S(=O)(=O)N5CCCC5)cc4)no3)CC2)cc1	.	-10%	.	.	2%	.
Cc1sc2ncn(CC(=O)N3CCN(c4ccc(Cl)cc4)CC3)c(=O)c2c1S(=O)(=O)N1CCN(c2ncccn2)CC1	.	-12%	.	i	-30%	-16%
O=C(O)CCCCCNS(=O)(=O)c1cccc2c1C(=O)c1ccccc1C2=O	-76*	-75%	0	i	?	-14%
O=C(COC(=O)c1ccccc1)NCCCCc1ccccc1	2	-30%	-5	i	-1%	.
O=C(/C=C/c1ccc(OC2CSC2)cc1)c1ccccc1	-7	6.3µM*	-1	?	?	?
COc1cc(-c2nc(-c3ccc(NC(=O)c4ccc(Br)o4)cc3)no2)cc(OC)c1OC	-3	-65%	0	?	-12%	-38%
CCC[C@@H](CN[C@@H](CNC)C(C)C)NCCCCc1ccccc1	2	16µM*	-2	?	?	?
S=C(NCCCc1cnc[nH]1)NCCCN(CCc1ccc(Cl)cc1)c1ccc(Br)cn1	.	10µM*	.	.	?	.
CNS(=O)(=O)c1cc(C(=O)NCc2ccco2)ccc1Cl	-69*	-7%	21	i	26%	-10%
COc1ccccc1NC(=O)CCC(=O)Nc1cc(OC)c(NC(=O)c2cccs2)cc1OC	-95*	-10%	-93*	i	7%	-3%
COc1ccccc1N1CCN(Cc2ccc(O)c3ncccc23)CC1	-91*	-57%	-90*	?	?	3.5µM*
CC(C)[C@H](NC(=O)OCc1ccccc1)C(=O)NC(C=O)Cc1ccccc1 (stereo partly drawn)	-1	3%	5	i	7%	0%
CN(C)c1cc[n+](CC(=O)c2ccc(-c3ccccc3)cc2)cc1	3	-28%	3	i	?	2.8µM*
Oc1c(C(c2ccccn2)N2CCC(Cc3ccccc3)CC2)cc(Cl)c2cccnc12 (stereo not drawn)	-88*	-48%	-68*	.	16µM*	?
Cc1cccc(CNC(=O)c2c3n(c(C)cc2=O)-c2ccccc2SC(c2sccc2C)C3)n1 (stereo not drawn)	.	.	.	i	.	.
C=CCn1c(SCC(=O)Nc2cc3oc4ccccc4c3cc2OC)nnc1-c1cnccn1	-9	-25%	4	i	-2%	-19%
Cc1c(C)n(Cc2ccccc2)c2ccc(C(=O)OCCCN(C)C)cc12	?	18µM*	?	?	?	-31%
CC(C)(C)N=Cc1c(O)ccc2oc3c(c12)CCCC3	16	10%	3	i	8%	-21%
COc1cccc(-c2nc(NCc3cccnc3)c3ccccc3n2)c1O	-6	-13%	6	i	-10%	-20%
O=C(N/N=C/c1ccccc1F)C(=O)N1CCCCCC1	-1	8%	4	i	5%	1%
O=C(Cn1ncc2c3ccccc3n(Cc3ccccc3F)c2c1=O)NC1CCCCCC1	.	7%	.	i	15%	14%
O=c1nc2s/c(=C\c3ccco3)c(=O)n2nc1Cc1ccc(F)cc1	-81*	4%	-80*	i	-8%	4%
Cc1ccc2nc3c(c(Nc4ccc(O)cc4)c2c1)CCC3	-6	-38%	.	?	?	.
C=C(CN(C)C)C(=O)c1ccc(OC2OC(COC(C)=O)C(OC(C)=O)C(OC(C)=O)C2OC(C)=O)cc1 (stereo not drawn)	5	-94%	-18	9.5µM*	?	?
SMILES	Six1-Eya2 inh	HepG2 viability	CtBP-E1A inh	S2 tox	TGFb SMAD3 inh	ATXN2 expr inh
COc1ccc(CNC(=O)C2CCCN(S(=O)(=O)N(C)c3ccc(F)cc3)C2)cc1OC (stereo not drawn)	.	-27%	.	.	?	.
CC1=C(C(=O)OCc2ccc3nsnc3c2)N2C(=O)[C@@H](NC(=O)OCc3ccc4nsnc4c3)[C@H]2SC1	.	-3%	.	.	?	.
COc1cccc2c1C(=O)C=C(C)C2=O	-10	-106%	-14	.	?	?
Cc1ccccc1NS(=O)(=O)c1ccc2[nH]cc(C(=O)NCCc3ccccc3)c(=O)c2c1	.	-42%	.	.	20µM*	.
COc1ccc(-c2onc(C)c2C)cc1S(=O)(=O)N1CCN(c2ccc(Cl)cc2)CC1	.	0%	.	.	0%	.
Cc1ccc(C)c(N(C)C(=O)c2cn(C)c(=O)c3ccccc23)c1	.	-25%	.	i	-27%	7%
CCCCS(=O)(=O)/C=C\C1C2C=CC(C2)C1S(=O)(=O)CCCC (stereo not drawn)	6	-5%	-2	i	7%	-5%
O=C1C=C(Nc2cccc3cccnc23)c2ccccc2C1=O	?	3.5µM*	?	14µM*	5µM*	-14%[2.22 µM]
COc1coc(C(O)CN)cc1=O (stereo not drawn)	-16	8%	-24	i	-6%	0%
Nc1c(N(CCC2=CCCCC2)C(=O)COc2ccc(F)cc2Cl)c(=O)[nH]c(=O)n1Cc1ccccc1	6	3.5µM*	5	.	3.2µM*	11µM*
COc1ccc(/C(C)=N/NC2=NCCN2)cc1Cl	-3	-23%	-6	?	1%	-29%
O=C(Nc1ccc(F)cc1F)N1CCN(c2ccc(Cl)c(Cl)c2)CC1	.	-39%	.	?	?	20µM*
O=S(=O)(c1ccc(F)cc1)c1snnc1-c1ccccc1	-3	-29%	6	?	?	14µM*
O=C(COc1ccc(-c2ccccc2)cc1)N/N=C/c1ccccc1Br	-2	-6%	0	i	?	-3%
CCOc1ccc(C(=O)N/N=C(\c2ccccc2)c2ccccn2)cc1	?	-37%	-67*	?	?	7.9µM*
CS(=O)(=O)c1ccc(S(=O)CC(=O)Oc2ccc(Cl)cc2)c([N+](=O)[O-])c1 (stereo not drawn)	-7	18µM*	-9	?	?	?
CN(C)CCNc1oc(COc2ccc(-c3ccccc3)cc2)nc1C#N	-21	11µM*	-29	?	?	?
Cc1ccc(/C=C/C(=O)N2CCN(c3ncccn3)CC2)o1	13	-27%	18	?	10µM*	0%
CCN(c1ccccc1)C(CNS(=O)(=O)c1ccccc1)c1ccccc1 (stereo not drawn)	.	-48%	.	?	16µM*	?
O=C(OCn1ncc(Cl)c(Cl)c1=O)c1cccc(C(F)(F)F)c1	-24	7.1µM*	-14	.	?	?
Cc1ccc(Cc2c(-c3ccc(C)cc3)nc3cc(C)ccn23)cc1	-16	-70%	-5	32µM*	?	?
CCC1=NN(C(=O)c2ccccc2O)C(O)(c2ccccc2)C1 (stereo not drawn)	-17	14µM*	-7	.	13µM*	-39%
